This excerpt belongs to a sample that is enriched for hits.
Choline anaer gr – growth inhibitors of anaerobic choline-fed gram-negatives, minimal medium, absorbance; Gram-negative bacterium anaerobic choline minimal medium; stronger effect = lower value; calls only; 55,000 compounds, 0.2% hits; call rule not given here
Of the large screens only hits and unclear results are named; the others gave an inactive call.

CN1C2CCC1CC(OC(c1ccccc1)c1ccccc1N)C2 (stereo not given)	none
COc1ccc2c(c1)C1(CCN(S(=O)(=O)c3ccc(F)c(C)c3)C1)C(=O)N2C (stereo not given)	none
O=[N+]([O-])C=Cc1ccc2c(c1)OCO2	Choline anaer gr active
Clc1ccc(C(OCCN2CCCCC2)c2ccccc2)cc1 (stereo not given)	none
O=[N+]([O-])/C=C/c1ccc2c(c1)OCO2	none
CCc1c(CN2CCN(C)CC2)csc1C	none
Cc1ccc(Cn2cccc(C(=O)Nc3nc(C)cs3)c2=O)cc1	none
CN1C2CCC1CC(OC(c1ccccc1)c1ccc(Cl)cc1)C2 (stereo not given)	Choline anaer gr active
O=C(Oc1ccc([N+](=O)[O-])cc1)N1CCC(C(O)(c2ccc3c(c2)OCO3)c2ccc3c(c2)OCO3)CC1	none
CCC(C(=O)Nc1cccc(Cl)c1)N1C(=O)CN=C(c2ccccc2)c2ccccc21 (stereo not given)	none
